Test results from PubChem BioAssay (NCATS).
Inconclusive results are not listed. Active and inactive are the calls of the source. Unless noted, the call rests on the fitted dose curve; in most records, active means well fitted curve in the direction sought with a large enough effect; inconclusive means small, poorly fitted or top-dose-only effect, or another doubt; inactive means no such curve, though single readings can be large; an effect the other way counts as inactive or inconclusive.

Tests used:
[1] = target: Cytochrome P450 1A2 (Homo sapiens) (UniProt P05177); assay: p450-cyp1a2 (AID 410; calls by dose curve;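 further: -100% = full effect of reference inhibitor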)
In short: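 20nM CYP1A2 with 100uM Luciferin-ME (at Km) in 100mM KPO4; compound preincubated 10 min, NADPH regeneration added, 60 min at room temperature. Luciferin quantified by luminescence after detection reagent; normalized to 57 uM furafylline.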

[2] = NFAT Signaling Pathway (AID 444; active means well fitted curve in either direction with a large enough effect, not every such curve was filed as active;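 further: carbachol stimulus at about its EC50 of 1 µM final; on the % scale 0 is the no-effect control and ±100 the full control effect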); conditions: Jurkat NFAT-bla M1, carbachol, beta-lactamase ratio, 5 h; at 38 µM (top of the series)
In short: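 Jurkat cells carrying an NFAT-driven β-lactamase reporter and co-transfected muscarinic M1 receptor were treated with compound plus carbachol (1 uM final, an EC50 level) for 5 h at 37 °C. CCF4 loading followed for 1 h at RT; 460/530 nm ratio gave %activity.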

[3] = target: Glucocorticoid receptor (Homo sapiens) (UniProt P04150); assay: GR-EFC Redistribution (AID 451; calls by dose curve; further: potency means the concentration at half of the fitted maximal effect); conditions: CHO-K1 GR-EFC translocation, beta-gal luminescence, 2 h
In short: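 CHO-K1 cells stably expressing nuclear-localized β-gal enzyme acceptor and GR fused C-terminally to the enzyme donor fragment; ligand-driven nuclear translocation restores β-gal by complementation. Compounds titrated up to 46 uM final, 2 h at 37 °C; luminescence read.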

[4] = target: Mitogen-activated protein kinase 10 (Mus musculus) (UniProt Q61831); assay: JNK3 AlphaScreen Assay (AID 530; active means well fitted curve in either direction with a large enough effect, not every such curve was filed as active;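 further: kinase came from lysate of stimulated human HepG2 cells; signal reports phosphorylation of biotinylated GST-cJun 1-79 at Ser73 with 10 µM ATP; on the % scale 0 is the no-effect control and ±100 the full control effect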)
In short: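 Inhibitors reduce antibody binding to phosphorylated biotin-cJun, lowering AlphaScreen luminescence. Lysates from HepG2 cells pre-activated by IL-1beta plus TNF-alpha supplied JNK3; compounds were titrated.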

[5] = target: 3',5'-cyclic-AMP phosphodiesterase 4B (Homo sapiens) (UniProt Q07343); assay: qHTS Assay for Inhibitors of PDE-IV (AID 607; active means well fitted activation curve with a large enough effect in the main read-out, with a control signal flat, not every such curve was filed as active; further: % of control where 0% means no effect)
In short: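 The readout is membrane depolarisation from a cAMP-sensing CNG channel, detected with a potential dye at ex 535/em 590. Cells were HEK293-derived (endogenous PDE-IV) at 1000 cells/well, titrated up to 22.9 uM final.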

[6] = target: Guanine nucleotide-binding protein G(i) subunit alpha-1 (Homo sapiens) (UniProt P63096); assay: qHTS Assay for Inhibitors of RGS12 GoLoco Motif Activity (Green Fluorophore) (AID 879);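 further: 0% = labeled peptide with Gαi1 and full inhibition = labeled peptide alone without protein; negative values mean loss of peptide binding seen as reduced polarization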
In short: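 Fluorescence polarization assay: 50 nM Gαi1 with 10 nM FITC-labeled RGS12 GoLoco peptide in 10 mM Tris pH 7.5, 150 mM NaCl, 0.1 mM GDP, 0.05% NP40, 10 min at room temperature with compound.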

[7] = target: Cytochrome P450 3A4 (Homo sapiens) (UniProt P08684); assay: qHTS Assay for Activators of Cytochrome P450 3A4 (AID 885); further: nearly all actives have a fitted effect of over 65% in size
In short: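 Steps: enzyme/substrate mix dispensed; compound added, 10 min RT; NADPH regeneration solution added, 60 min RT; luciferin detection buffer stops reaction; 20 min later luminescence measured.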

[8] = target: Muscarinic acetylcholine receptor M1 (Rattus norvegicus) (UniProt P08482); assay: qHTS Assay for Antagonists of Acetylcholine Muscarinic M1 Receptor: Kinetic Measurement of Intracellular Calcium Response (AID 943); further: nearly all actives have a fitted effect of over 75% in size
In short: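 CHO cells expressing rat M1 receptor, Fluo-4 loaded, preincubated 10 min with compound, then stimulated with EC80 carbachol (100 nM final). Kinetic calcium fluorescence over 4 min; response taken as peak over basal signal.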

[9] = target: Muscarinic acetylcholine receptor M1 (Rattus norvegicus) (UniProt P08482); assay: qHTS Assay for Antagonists of Acetylcholine Muscarinic M1 Receptor: Measurement of IP-One Response (AID 944); further: nearly all actives have a fitted effect of over 75% in size
In short: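 CHO cells stably expressing rat M1, pretreated 10 min with compound, then stimulated 30 min with carbachol at EC80 (200 nM) in LiCl-containing buffer pH 7.4; IP1 accumulation read by HTRF competition (665/620 nm).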

[10] = target: Pyruvate kinase (Leishmania mexicana) (UniProt Q27686); assay: qHTS Validation Assay for Inhibitors of Leishmania Mexicana Pyruvate Kinase (AID 945);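 further: 0% = DMSO only neutral control wells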
In short: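 An endpoint luciferase assay: 0.2 nM LmPYK E451W turns over 0.5 mM PEP with 0.1 mM ADP for 1 h at room temperature, pH 7.2, before PKLight addition. Values are normalized to DMSO-only wells.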

[11] = target: Alpha-galactosidase A (Homo sapiens) (UniProt P06280); assay: Counterscreen for Glucocerebrosidase Inhibitors: qHTS Assay for Human alpha-Galactosidase at pH 4.5 (AID 992); further: 0% is about no effect
In short: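 Concentration-response curves (0.7 nM to 77 uM final) were modeled with the Hill equation to give AC50. Reactions: 2 nM enzyme, 80 uM fluorogenic alpha-galactoside, pH 4.5 citric acid buffer, 20 min, room temperature.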

[12] = target: Alpha-galactosidase (Coffea arabica) (UniProt Q42656); assay: Counterscreen for Glucocerebrosidase Inhibitors: qHTS Assay for Coffee Bean alpha-Galactosidase at pH 5.9 (AID 998);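 further: plate controls were uninhibited enzyme for no effect and no-enzyme basal signal for full effect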
In short: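 Green coffee bean enzyme (2 nM final) was incubated with compounds (0.7 nM–77 uM) and 4-methylumbelliferyl alpha-D-galactopyranoside (80 uM) in citrate buffer pH 5.9, 20 min at room temperature. High-pH stop; fluorescence 365/440 nm; AC50 from Hill fits.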

Furin (Homo sapiens) = Furin (Homo sapiens) (UniProt P09958); assay: Furin counterscreen qHTS for Zika virus inhibitors (AID 1347149);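 further: purified recombinant full-length human furin enzyme at 5 nM; fluorescence gain from furin cutting a BOC-RVRR-AMC peptide substrate over 15 min; top concentration of the series differs between compounds; plate controls were no-inhibitor control for no effect and no-enzyme control for full effect; nearly all actives have a fitted effect of over 70% in size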
In short: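 Fluorogenic cleavage of BOC-RVRR-AMC (2 microM final, Km ~15 µM) was monitored (ex 340, em 450 nm) at 37C after 15 min RT preincubation of 5 nM furin with compounds in HEPES pH 7.0 buffer with CaCl2 and Triton X-100. Percent inhibition was fitted to a 4-parameter Hill curve.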

[13] = tested on: Zika virus NS2B-NS3 protease (linked construct); assay: Confirmatory screen NINDS AMC qHTS for Zika virus inhibitors (AID 1347152);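 further: top concentration of the series differs between compounds; 0% = no-inhibitor control and -100% = no-enzyme control; nearly all actives have a fitted effect of over 70% in size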
In short: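 IC50s from 4-parameter Hill fits of percent inhibition, based on AMC fluorescence gain (340/450 nm) over 15 min with 10 microM Bz-Nle-KRR-AMC. Enzyme: 1 nM linked NS2B-NS3 in Tris-HCl pH 8.0; 15-min compound preincubation.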

[14] = tested on: Zika virus NS2B-NS3 protease (unlinked complex); assay: Confirmatory screen GU AMC qHTS for Zika virus inhibitors (AID 1347153);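 further: percent inhibition with 0% = no inhibitor control and 100% = no enzyme control; nearly all actives have a fitted effect of over 70% in size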
In short: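 Fluorescence change (ex 340/em 450 nm) over 15 min, ~20% substrate conversion, normalized to no-inhibitor and no-enzyme controls, then Hill-fitted. Unlinked protease at 25 nM; AMC peptide 10 µM.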

[15] = Confirmatory screen NINDS Rhodamine qHTS for Zika virus inhibitors (AID 1347161);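 further: purified Zika NS2B-NS3 protease with linked NS2B cofactor domain and Rhodamine110 peptide substrate; plate controls were no-inhibitor control for no effect and no-enzyme control for full effect; nearly all actives have a fitted effect of over 60% in size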
In short: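 In 10 mM Tris-HCl pH 8.0 containing 0.01% Tween 20, linked NS2B-NS3 protease (25 nM final) is exposed to test compounds for 15 min. Cleavage of 1.5 microM Rhodamine110 substrate is tracked by fluorescence over 15 min.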

[16] = HepG2 cells viability qHTS for Zika virus inhibitors (AID 1347168); further: on the % scale 0 is the no-effect control and ±100 the full control effect
In short: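 Counter-screen for cytotoxicity of hits from NS2B-NS3 protease qHTS. Overnight-attached cells (2.5 x 10^5 cells/mL, DMEM/4% FBS) were dosed in titration, incubated 24 to 48 hours, then assayed by CellTiter Glo.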

[17] = Primary qHTS for small molecule stabilizers of the endoplasmic reticulum resident proteome: Secreted ER Calcium Modulated Protein (SERCaMP) assay (AID 1508630); further: potency means the concentration at half of the fitted maximal effect
In short: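 GLuc-SERCaMP-expressing SH-SY5Y cells, pretreated 16 h with compound, are challenged with thapsigargin to empty ER calcium stores; after 4 h, coelenterazine is added directly to the medium and luminescence is imaged.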

[18] = tested on: Zika virus NS2B-NS3 protease; assay: Primary screen GU AMC qHTS for Zika virus inhibitors (AID 1347154);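 further: 0% = no-inhibitor control and -100% = no-enzyme control; nearly all actives have a fitted effect of over 70% in size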
In short: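 Unlinked Zika NS2B hydrophilic domain/NS3 protease domain noncovalent complex (25 nM final) in 10 mM Tris-HCl pH 8.0, 0.01% Tween 20, with AMC peptide substrate. Fluorescence (ex 340, em 450 nm) change over 15 min, room temperature; percent inhibition fitted to 4-parameter Hill equation.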

[19] = tested on: Zika virus NS2B-NS3 protease (unlinked); assay: Optimization of GU AMC qHTS for Zika virus inhibitors: Unlinked NS2B-NS3 protease assay (AID 1347151);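 further: 0% = no-inhibitor control and -100% = no-enzyme control; nearly all actives have a fitted effect of over 80% in size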
In short: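 Fluorescence gain (340/450 nm) over 15 min at room temperature, ~20% conversion, gave percent inhibition fitted to a 4-parameter Hill equation; enzyme was unlinked NS2B-NS3 (25 nM final), pH 8.0 Tris buffer.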

[20] = Confirmatory qHTS for small molecule stabilizers of the endoplasmic reticulum resident proteome: Secreted ER Calcium Modulated Protein (SERCaMP) assay (AID 1508628); further: potency means the concentration at half of the fitted maximal effect; nearly all actives have a fitted effect of over 40% in size
In short: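 SH-SY5Y cells stably expressing GLuc-SERCaMP, treated 16 h with compound (primary 1.53, 7.67, 38.3 uM; confirmation 11 concentrations, up to 76.6 uM), then 100 nM thapsigargin for 4 h. Secreted Gaussia luciferase in medium read by coelenterazine luminescence.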

[21] = Cell Viability qHTS for small molecule stabilizers of the endoplasmic reticulum resident proteome (AID 1508629); conditions: cell viability counter-screen, 100 nM thapsigargin for final 4 h;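 further: human SH-SY5Y neuroblastoma cells carrying the GLuc-SERCaMP reporter; compound exposure about 46 h in total before the viability read; on the % scale 0 is the no-effect control and ±100 the full control effect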
[22] = target: Nucleoprotein (Lymphocytic choriomeningitis virus (strain Armstrong)) (UniProt P09992); assay: qHTS for Inhibitors of the Functional Ribonucleoprotein Complex (vRNP) of Lymphocytic Choriomeningitis Arenaviruses (LCMV): LCMV Primary Screen - GLuc reporter signal (AID 1347086; calls by dose curve)
[23] = Cytotoxicity counterscreen for inhibitors of SARS-CoV-2 cell entry (AID 1645845; calls by dose curve; further: nearly all actives have a fitted effect of over 50% in size)
In short: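 Expi293F/hACE2 cells seeded overnight; cpd pin-transferred in DMSO, 1 h preincubation, + media, 48 h 37 C 5% CO2; ATPLite 1step luminescence; normalized to cells and no cells.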

[24] = Primary qHTS to identify inhibitors of SARS-CoV-2 cell entry (AID 1645846; calls by dose curve; further: nearly all actives have a fitted effect of over 45% in size); conditions: activity change, negative = inhibition: at 57.1 µM (top of the series) unless noted
In short: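 Entry measured by luciferase signal 48 h after adding SARS-CoV-2-S pseudotyped MLV particles to HEK293-ACE2 cells preincubated 1 h with compounds. Normalisation: bald particles and spike particles.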

Sequence of Furin (Homo sapiens) (P09958 whole entry, looked up): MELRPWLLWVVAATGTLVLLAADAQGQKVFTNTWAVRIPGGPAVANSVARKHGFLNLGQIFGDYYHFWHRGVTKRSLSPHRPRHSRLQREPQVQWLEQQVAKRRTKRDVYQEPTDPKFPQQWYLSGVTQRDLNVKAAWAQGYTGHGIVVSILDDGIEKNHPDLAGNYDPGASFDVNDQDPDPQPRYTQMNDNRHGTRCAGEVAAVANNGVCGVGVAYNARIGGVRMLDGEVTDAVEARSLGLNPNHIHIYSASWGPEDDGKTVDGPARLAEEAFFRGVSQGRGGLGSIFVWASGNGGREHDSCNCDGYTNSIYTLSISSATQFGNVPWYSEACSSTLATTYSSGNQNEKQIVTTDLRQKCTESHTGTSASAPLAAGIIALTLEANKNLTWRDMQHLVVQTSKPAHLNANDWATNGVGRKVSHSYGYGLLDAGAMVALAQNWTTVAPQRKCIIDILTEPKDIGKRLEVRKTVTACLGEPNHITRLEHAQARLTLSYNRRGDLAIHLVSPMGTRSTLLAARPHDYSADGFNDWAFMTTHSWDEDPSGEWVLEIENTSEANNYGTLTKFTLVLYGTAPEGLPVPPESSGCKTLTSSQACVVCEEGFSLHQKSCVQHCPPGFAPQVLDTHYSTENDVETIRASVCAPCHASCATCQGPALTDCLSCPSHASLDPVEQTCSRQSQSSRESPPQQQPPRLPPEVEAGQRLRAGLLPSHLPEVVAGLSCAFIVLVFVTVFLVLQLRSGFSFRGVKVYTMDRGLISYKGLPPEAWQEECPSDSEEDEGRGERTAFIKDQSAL
Sequence of Glucocorticoid receptor (Homo sapiens) (P04150 whole entry, looked up, the tested form may be a part): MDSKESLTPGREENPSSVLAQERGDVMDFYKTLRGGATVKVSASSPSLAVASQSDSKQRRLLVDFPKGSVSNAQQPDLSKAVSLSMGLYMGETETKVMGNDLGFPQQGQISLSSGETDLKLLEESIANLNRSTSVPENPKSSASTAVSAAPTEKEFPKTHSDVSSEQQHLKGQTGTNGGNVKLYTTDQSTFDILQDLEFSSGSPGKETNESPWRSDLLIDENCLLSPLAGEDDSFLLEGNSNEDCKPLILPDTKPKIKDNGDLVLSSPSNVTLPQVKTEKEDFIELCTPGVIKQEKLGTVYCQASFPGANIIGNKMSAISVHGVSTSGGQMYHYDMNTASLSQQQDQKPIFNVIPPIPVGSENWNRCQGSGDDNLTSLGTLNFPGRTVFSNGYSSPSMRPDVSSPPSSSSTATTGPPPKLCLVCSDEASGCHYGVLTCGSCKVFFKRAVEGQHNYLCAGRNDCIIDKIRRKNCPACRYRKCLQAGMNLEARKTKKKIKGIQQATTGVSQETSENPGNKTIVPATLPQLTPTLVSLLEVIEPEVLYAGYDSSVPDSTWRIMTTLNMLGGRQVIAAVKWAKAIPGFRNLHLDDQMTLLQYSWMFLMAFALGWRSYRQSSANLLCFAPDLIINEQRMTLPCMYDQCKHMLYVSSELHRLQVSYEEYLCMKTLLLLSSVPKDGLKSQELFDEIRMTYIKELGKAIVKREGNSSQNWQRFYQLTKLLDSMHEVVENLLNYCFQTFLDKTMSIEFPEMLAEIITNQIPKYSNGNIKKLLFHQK
Sequence of Muscarinic acetylcholine receptor M1 (Rattus norvegicus) (P08482 whole entry, looked up): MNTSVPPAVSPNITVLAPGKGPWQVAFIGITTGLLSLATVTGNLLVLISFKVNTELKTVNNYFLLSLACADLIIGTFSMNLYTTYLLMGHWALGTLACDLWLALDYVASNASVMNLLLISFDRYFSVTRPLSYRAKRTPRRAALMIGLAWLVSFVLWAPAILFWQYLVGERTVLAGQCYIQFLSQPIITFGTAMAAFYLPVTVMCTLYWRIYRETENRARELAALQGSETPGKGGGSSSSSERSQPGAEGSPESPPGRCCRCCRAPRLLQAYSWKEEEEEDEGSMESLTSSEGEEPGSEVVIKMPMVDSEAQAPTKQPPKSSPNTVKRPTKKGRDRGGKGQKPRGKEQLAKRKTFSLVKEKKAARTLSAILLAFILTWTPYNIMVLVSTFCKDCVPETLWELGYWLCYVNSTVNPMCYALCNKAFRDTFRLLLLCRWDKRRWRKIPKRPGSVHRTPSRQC
Sequence of Nucleoprotein (Lymphocytic choriomeningitis virus (strain Armstrong)) (P09992 whole entry, looked up): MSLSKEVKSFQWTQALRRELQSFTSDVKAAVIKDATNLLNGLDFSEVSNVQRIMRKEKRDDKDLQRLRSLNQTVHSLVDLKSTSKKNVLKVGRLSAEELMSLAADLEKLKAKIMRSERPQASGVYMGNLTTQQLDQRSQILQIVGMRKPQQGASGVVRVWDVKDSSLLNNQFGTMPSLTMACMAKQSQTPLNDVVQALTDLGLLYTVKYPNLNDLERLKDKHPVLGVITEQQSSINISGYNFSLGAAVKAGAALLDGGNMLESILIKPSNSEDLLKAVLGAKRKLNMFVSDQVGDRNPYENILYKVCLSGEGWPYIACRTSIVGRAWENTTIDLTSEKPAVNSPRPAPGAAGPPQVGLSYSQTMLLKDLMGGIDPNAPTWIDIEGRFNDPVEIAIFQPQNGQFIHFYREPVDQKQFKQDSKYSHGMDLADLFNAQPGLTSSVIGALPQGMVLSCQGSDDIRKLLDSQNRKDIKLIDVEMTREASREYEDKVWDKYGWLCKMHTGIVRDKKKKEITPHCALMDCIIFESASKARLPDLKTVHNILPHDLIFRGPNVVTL
Sequence of 3',5'-cyclic-AMP phosphodiesterase 4B (Homo sapiens) (Q07343 whole entry, looked up): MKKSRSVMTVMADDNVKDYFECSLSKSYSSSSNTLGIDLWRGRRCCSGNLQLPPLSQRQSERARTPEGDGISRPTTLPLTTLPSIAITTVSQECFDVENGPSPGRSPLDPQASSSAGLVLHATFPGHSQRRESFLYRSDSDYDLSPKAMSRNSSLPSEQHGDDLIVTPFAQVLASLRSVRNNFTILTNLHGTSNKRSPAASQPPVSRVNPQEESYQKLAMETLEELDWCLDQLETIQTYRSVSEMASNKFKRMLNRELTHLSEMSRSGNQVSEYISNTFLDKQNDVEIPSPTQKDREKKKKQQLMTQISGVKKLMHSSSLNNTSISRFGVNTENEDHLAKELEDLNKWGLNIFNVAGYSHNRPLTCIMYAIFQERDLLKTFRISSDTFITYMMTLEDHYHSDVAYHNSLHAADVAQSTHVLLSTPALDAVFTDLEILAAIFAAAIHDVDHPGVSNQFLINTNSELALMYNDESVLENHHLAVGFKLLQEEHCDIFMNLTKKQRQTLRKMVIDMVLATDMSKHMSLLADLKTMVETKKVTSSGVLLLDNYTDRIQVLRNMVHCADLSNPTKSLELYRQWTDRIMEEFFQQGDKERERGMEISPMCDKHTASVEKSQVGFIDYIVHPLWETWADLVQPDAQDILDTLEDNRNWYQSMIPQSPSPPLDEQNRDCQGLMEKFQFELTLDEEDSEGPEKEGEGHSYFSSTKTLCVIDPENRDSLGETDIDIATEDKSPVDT
Sequence of Cytochrome P450 1A2 (Homo sapiens) (P05177 whole entry, looked up): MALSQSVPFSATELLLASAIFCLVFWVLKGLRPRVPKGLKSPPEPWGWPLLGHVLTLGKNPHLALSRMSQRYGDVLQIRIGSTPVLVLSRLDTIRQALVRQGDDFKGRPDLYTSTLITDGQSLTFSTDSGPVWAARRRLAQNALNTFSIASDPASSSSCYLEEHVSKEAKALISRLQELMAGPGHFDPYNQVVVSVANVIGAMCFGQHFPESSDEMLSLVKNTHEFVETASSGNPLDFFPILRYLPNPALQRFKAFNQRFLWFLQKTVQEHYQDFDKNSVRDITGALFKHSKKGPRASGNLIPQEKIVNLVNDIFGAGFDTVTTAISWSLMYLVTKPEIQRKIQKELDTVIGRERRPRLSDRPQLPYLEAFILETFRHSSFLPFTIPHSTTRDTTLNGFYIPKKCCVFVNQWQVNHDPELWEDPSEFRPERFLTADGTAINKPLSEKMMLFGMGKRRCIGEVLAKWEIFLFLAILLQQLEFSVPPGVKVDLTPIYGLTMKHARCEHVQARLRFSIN
Sequence of Cytochrome P450 3A4 (Homo sapiens) (P08684 whole entry, looked up): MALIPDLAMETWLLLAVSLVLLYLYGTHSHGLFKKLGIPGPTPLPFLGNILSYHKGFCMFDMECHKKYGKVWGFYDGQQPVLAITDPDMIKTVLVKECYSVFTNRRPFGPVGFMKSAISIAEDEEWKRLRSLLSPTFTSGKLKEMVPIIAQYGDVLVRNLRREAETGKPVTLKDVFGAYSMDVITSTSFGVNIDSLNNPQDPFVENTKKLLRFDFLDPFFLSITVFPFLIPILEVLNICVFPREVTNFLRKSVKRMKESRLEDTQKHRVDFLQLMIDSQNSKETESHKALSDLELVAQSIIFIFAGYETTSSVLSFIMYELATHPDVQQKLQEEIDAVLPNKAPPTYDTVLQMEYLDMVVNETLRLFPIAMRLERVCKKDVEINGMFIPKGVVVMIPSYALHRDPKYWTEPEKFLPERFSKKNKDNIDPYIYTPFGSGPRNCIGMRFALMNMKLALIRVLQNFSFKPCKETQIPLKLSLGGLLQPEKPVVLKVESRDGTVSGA
Sequence of Guanine nucleotide-binding protein G(i) subunit alpha-1 (Homo sapiens) (P63096 whole entry, looked up): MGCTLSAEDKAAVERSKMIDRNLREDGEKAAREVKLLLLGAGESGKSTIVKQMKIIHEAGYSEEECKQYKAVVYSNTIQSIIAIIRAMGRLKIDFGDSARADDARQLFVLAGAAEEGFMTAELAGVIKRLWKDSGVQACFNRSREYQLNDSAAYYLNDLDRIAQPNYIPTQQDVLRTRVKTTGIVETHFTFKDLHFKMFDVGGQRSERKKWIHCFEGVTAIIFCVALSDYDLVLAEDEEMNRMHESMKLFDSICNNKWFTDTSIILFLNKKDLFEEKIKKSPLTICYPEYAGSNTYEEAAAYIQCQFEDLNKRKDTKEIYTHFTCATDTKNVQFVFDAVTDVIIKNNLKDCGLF

CN(C(=O)Cc1ccc(Cl)c(Cl)c1)[C@@H](CN1CCCC1)c1cccc(OCC(=O)O)c1
inactive: Potency [1] | activity change, negative = inhibition [2] 9.54% | Potency [3] > 46 µM | outcome [4] | Potency [5] | outcome [6] | Potency [7] | Potency [8] | Potency [9] | outcome [10] | outcome [11] | outcome [12] | Potency (Furin (Homo sapiens)) | Potency [13] | Potency [14] | Potency [15] | Potency [16] | Potency [17]

CCCCC/C=C\C/C=C\C/C=C\C/C=C\CCCCCC(=O)NCCO
inactive: activity change, negative = inhibition [18] 3.5% [at 6.83 µM]

C[C@@H]1O[C@@H](O[C@H]2C[C@@H](O)[C@]3(CO)C4C(CC[C@]3(O)C2)[C@@]2(O)CC[C@H](C3=CC(=O)OC3)[C@@]2(C)C[C@H]4O)[C@H](O)[C@H](O)[C@H]1O (some centres not stated)
inactive: Potency (Furin (Homo sapiens)) | outcome [19] | Potency [18] | Potency [17]

CN1CC[C@@]23CCCCC2C1Cc1ccc(O)cc13 (some centres not stated)
active: Potency [20] 3.98 µM | Potency [17] 35.5 µM
inactive: Potency (Furin (Homo sapiens)) | outcome [19] | Potency [16] | max response [21] 30%

Cc1ccc2c(=O)c3cccc(CC(=O)O)c3oc2c1C
-28.2%: activity change, negative = inhibition [24]
inactive: Potency [23]
active: Potency [22] 38.5 µM
